These compounds were tested against N-formyl peptide receptor 2 (Homo sapiens) (UniProt P25090) (assay: human FPR2 ligand displacement single-point screen – cell-based, flow cytometry, single concentration (AID 765)). Details: FPRL1-expressing cells, fluorescent ligand binding inhibition, active compounds read high; at 5.1 µM unless noted; in the data active = inhibition above about 31%; inactive = the rest.
N-formyl peptide receptor 2 (Homo sapiens), sequence (P25090 whole entry, looked up): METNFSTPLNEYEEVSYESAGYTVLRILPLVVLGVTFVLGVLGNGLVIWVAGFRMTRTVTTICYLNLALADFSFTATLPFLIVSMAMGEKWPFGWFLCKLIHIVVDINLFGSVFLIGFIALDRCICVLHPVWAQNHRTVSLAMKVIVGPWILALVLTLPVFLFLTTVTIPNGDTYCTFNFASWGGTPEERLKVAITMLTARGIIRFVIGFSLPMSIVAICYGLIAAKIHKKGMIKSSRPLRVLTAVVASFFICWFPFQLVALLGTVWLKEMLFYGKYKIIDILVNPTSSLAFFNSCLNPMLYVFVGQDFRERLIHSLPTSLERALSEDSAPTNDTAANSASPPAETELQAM

inhibition, inactive:
COc1ccc(-c2cn3cccnc3n2)cc1NC(=O)c1ccco1 -8.1% [at 6.7 µM]
COc1cccc(-c2cc(C(F)(F)F)nc(N3CCN(c4ccccc4OC)CC3)n2)c1 -10.4% [at 5 µM]
COc1ccc(-c2cn3cccnc3n2)cc1NC(=O)CCc1ccccc1 16% [at 6 µM]
O=C(O)CCCC(=O)N1CCN(c2nc(-c3ccccc3)c3ccccc3n2)CC1 -1.7% [at 5.5 µM]

Reference: PubChem BioAssay AID765 (NMMLSC, 2007)
